Among all 5,500 compounds or so, about 2,000 (36%) were called active. Roughly 18% stayed inconclusive and do not appear here. Rule as the data show it: active = normalized growth mostly below about 0.91 (no sharp cut-off); inconclusive = no clear call, values can overlap the other calls; inactive = mostly above about 0.92. Some of the results follow.
Assay: chemical genetic growth profiling, strain panel (AID 1159580);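 also: tested at 20 µM; growth read once vehicle control cultures reached saturation at 30 °C; 1 = growth at the plate median or of vehicle wells; lower values mean less growth of the strain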
Settings: growth OD

Measured: normalized growth

CCN(CC)C(=O)c1cccc(C)c1
inactive: S. cerevisiae deletion strains, locus YKL009W, strain mrt4, active compounds read low 0.956 | S. cerevisiae deletion strains, locus YKL068W, active compounds read low 0.989 | S. cerevisiae deletion strains, locus YKL085W, strain MDH1 (second series), active compounds read low 1 | S. cerevisiae deletion strains, locus YKL085W, strain MDH1, active compounds read low 1 | S. cerevisiae deletion strains, locus YKL160W, strain elf1, active compounds read low 1.02 | S. cerevisiae deletion strains, locus YKL190W, strain CNB1, active compounds read low 0.988 | S. cerevisiae deletion strains, locus YKR001C, strain vps1, active compounds read low 1.01 | S. cerevisiae deletion strains, locus YKR026C, strain gcn3, active compounds read low 1.04 | S. cerevisiae deletion strains, locus YKR091W, strain srl3, active compounds read low 1.03 | S. cerevisiae deletion strains, locus YLL001W, strain dnm1, active compounds read low 1.03 | S. cerevisiae deletion strains, locus YLL026W, active compounds read low 1.04 | S. cerevisiae deletion strains, locus YLL041C, strain sdh2, active compounds read low 1.03 | S. cerevisiae deletion strains, locus YLR027C, strain aat2, active compounds read low 1.02 | S. cerevisiae deletion strains, locus YLR039C, strain RIC1, active compounds read low 1.06 | S. cerevisiae deletion strains, locus YLR058C, strain SHM2, active compounds read low 1 | S. cerevisiae deletion strains, locus YLR102C, strain apc9, active compounds read low 0.999 | S. cerevisiae deletion strains, locus YLR113W, strain HOG1, active compounds read low 0.975 | S. cerevisiae deletion strains, locus YLR221C, strain rsa3, active compounds read low 1.02 | S. cerevisiae deletion strains, locus YLR258W, strain gsy2, active compounds read low 1.04 | S. cerevisiae deletion strains, locus YLR262C, strain YPT6 (second series), active compounds read low 1.03 | S. cerevisiae deletion strains, locus YLR262C, strain YPT6, active compounds read low 1.02 | S. cerevisiae deletion strains, locus YLR268W, strain sec22, active compounds read low 0.978 | S. cerevisiae deletion strains, locus YLR320W, strain mms22, active compounds read low 1.04 | S. cerevisiae deletion strains, locus YLR330W, strain CHS5, active compounds read low 0.993 | S. cerevisiae deletion strains, locus YLR342W, strain FKS1 (second series), active compounds read low 0.987 | S. cerevisiae deletion strains, locus YLR342W, strain FKS1, active compounds read low 1.01 | S. cerevisiae deletion strains, locus YLR357W, strain rsc2, active compounds read low 1.09 | S. cerevisiae deletion strains, locus YLR370C, strain arc18, active compounds read low 1.03 | S. cerevisiae deletion strains, locus YLR371W, strain rom2, active compounds read low 0.982 | S. cerevisiae deletion strains, locus YLR384C, strain iki3, active compounds read low 1.06 | S. cerevisiae deletion strains, locus YLR418C, strain cdc73, active compounds read low 1.05 | S. cerevisiae deletion strains, locus YML016C, strain PPZ1, active compounds read low 1.01 | S. cerevisiae deletion strains, locus YML032C, strain rad52, active compounds read low 0.995 | S. cerevisiae deletion strains, locus YML120C, strain ndi1, active compounds read low 1.02 | S. cerevisiae deletion strains, locus YML124C, strain tub3, active compounds read low 0.998 | S. cerevisiae deletion strains, locus YMR058W, strain fet3, active compounds read low 1.04 | S. cerevisiae deletion strains, locus YMR078C, strain ctf18, active compounds read low 0.994 | S. cerevisiae deletion strains, locus YMR125W, strain sto1, active compounds read low 1.03 | S. cerevisiae deletion strains, locus YMR129W, active compounds read low 1.03 | S. cerevisiae deletion strains, locus YMR205C, strain PFK2, active compounds read low 1.06 | S. cerevisiae deletion strains, locus YMR223W, strain ubp8, active compounds read low 1 | S. cerevisiae deletion strains, locus YMR231W, strain pep5, active compounds read low 1.03 | S. cerevisiae deletion strains, locus YMR263W, strain SAP30, active compounds read low 0.999 | S. cerevisiae deletion strains, locus YMR307W, strain GAS1, active compounds read low 1.02 | S. cerevisiae deletion strains, locus YNL067W, strain RPL9B, active compounds read low 1 | S. cerevisiae deletion strains, locus YNL071W, strain lat1, active compounds read low 1.02 | S. cerevisiae deletion strains, locus YNL128W, strain TEP1, active compounds read low 1 | S. cerevisiae deletion strains, locus YNL153C, strain GIM3, active compounds read low 0.999 | S. cerevisiae deletion strains, locus YNL183C, strain NPR1, active compounds read low 0.924 | S. cerevisiae deletion strains, locus YNL209W, strain ssb2, active compounds read low 1.02 | S. cerevisiae deletion strains, locus YNL233W, strain BNI4, active compounds read low 1.01 | S. cerevisiae deletion strains, locus YNL248C, strain rpa49, active compounds read low 1.02 | S. cerevisiae deletion strains, locus YNL250W, strain rad50, active compounds read low 0.994 | S. cerevisiae deletion strains, locus YNL271C, strain bni1, active compounds read low 1 | S. cerevisiae deletion strains, locus YNL298W, strain CLA4, active compounds read low 0.987 | S. cerevisiae deletion strains, locus YNL307C, strain MCK1, active compounds read low 1.01 | S. cerevisiae deletion strains, locus YNL322C, strain KRE1 (second series), active compounds read low 1.03 | S. cerevisiae deletion strains, locus YNL322C, strain KRE1, active compounds read low 1 | S. cerevisiae deletion strains, locus YNR049C, strain mso1, active compounds read low 1.03 | S. cerevisiae deletion strains, locus YNR052C, strain pop2, active compounds read low 0.987 | S. cerevisiae deletion strains, locus YOL006C, strain TOP1, active compounds read low 1.03 | S. cerevisiae deletion strains, locus YOL012C, strain htz1 0.893 | S. cerevisiae deletion strains, locus YOL147C, strain pex11, active compounds read low 0.998 | S. cerevisiae deletion strains, locus YOR001W, strain rrp6, active compounds read low 1.04 | S. cerevisiae deletion strains, locus YOR061W, strain CKA2, active compounds read low 1 | S. cerevisiae deletion strains, locus YOR069W, strain VPS5, active compounds read low 1.01 | S. cerevisiae deletion strains, locus YOR070C, strain gyp1, active compounds read low 1.02 | S. cerevisiae deletion strains, locus YOR080W, strain dia2, active compounds read low 1.04 | S. cerevisiae deletion strains, locus YOR083W, strain WHI5, active compounds read low 1.01 | S. cerevisiae deletion strains, locus YOR106W, strain vam3, active compounds read low 0.998 | S. cerevisiae deletion strains, locus YOR136W, strain idh2, active compounds read low 0.999 | S. cerevisiae deletion strains, locus YOR144C, strain elg1, active compounds read low 0.993 | S. cerevisiae deletion strains, locus YOR184W, strain ser1, active compounds read low 0.978 | S. cerevisiae deletion strains, locus YOR231W, strain MKK1, active compounds read low 0.971 | S. cerevisiae deletion strains, locus YOR265W, strain rbl2, active compounds read low 1.03 | S. cerevisiae deletion strains, locus YOR270C, strain vph1, active compounds read low 1.08 | S. cerevisiae deletion strains, locus YOR290C, strain snf2, active compounds read low 1.01 | S. cerevisiae deletion strains, locus YOR316C, strain cot1, active compounds read low 0.995 | S. cerevisiae deletion strains, locus YPL051W, strain arl3, active compounds read low 1.02 | S. cerevisiae deletion strains, locus YPL055C, strain LGE1, active compounds read low 0.951 | S. cerevisiae deletion strains, locus YPL078C, strain atp4, active compounds read low 1.03 | S. cerevisiae deletion strains, locus YPL106C, strain sse1, active compounds read low 1.11 | S. cerevisiae deletion strains, locus YPL240C, strain hsp82, active compounds read low 1.02 | S. cerevisiae deletion strains, locus YPL241C, strain CIN2, active compounds read low 0.991 | S. cerevisiae deletion strains, locus YPL256C, strain CLN2, active compounds read low 0.983 | S. cerevisiae deletion strains, locus YPR119W, strain clb2, active compounds read low 1 | S. cerevisiae deletion strains, locus YPR141C, strain kar3, active compounds read low 1 | S. cerevisiae deletion strains, locus YPR163C, strain tif3, active compounds read low 0.996 | S. cerevisiae deletion strains, locus YPR167C, strain met16, active compounds read low 0.999 | S. cerevisiae deletion strains, strain wtn01, active compounds read low 0.988 | S. cerevisiae strains, strain wild type, active compounds read low 1

From PubChem BioAssay AID1159580 (chemical genetic matrix, 2015)
